PubChem BioAssay (NCI)
The panel holds about 79,000 compounds, 15% with a hit somewhere; the sample as a whole holds those more often. The source made the active and inactive calls. No stated cut-off is given here; in the data, active means growth inhibition above about 70%; inactive means the rest.

Tests used:
[1] = NCI Yeast Anticancer Drug Screen. Data for the mec2-1 strain (AID 157); conditions: S. cerevisiae mec2-1 strain, hits give high values
In short: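 Yeast mec2-1 mutant treated with compound. Readout: growth inhibition vs vehicle controls.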

[2] = NCI Yeast Anticancer Drug Screen. Data for the rad14 strain (AID 159);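 further: 0% = growth of vehicle-treated control cultures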; conditions: S. cerevisiae rad14 strain growth inhibition, hits give high values
In short: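 Yeast cells carrying a defined DNA-repair defect were exposed to compounds, and growth inhibition was calculated relative to vehicle-treated control cultures.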

[3] = NCI Yeast Anticancer Drug Screen. Data for the sgs1 mgt1 strain (AID 161);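 further: 0% = growth of cultures given vehicle only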; conditions: S. cerevisiae sgs1 mgt1 strain, hits give high values
In short: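 Read-out: growth inhibition vs vehicle controls. Cells: mutant yeast strain deficient in DNA damage repair.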

[4] = NCI Yeast Anticancer Drug Screen. Data for the CLN2oe strain (AID 163);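 further: 0% = growth of vehicle-only control cultures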; conditions: S. cerevisiae CLN2oe strain, hits give high values
In short: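 Read-out: yeast growth inhibition, expressed relative to vehicle-only controls. The strain bears an engineered cell-cycle alteration.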

[5] = NCI Yeast Anticancer Drug Screen. Data for the cln2 rad14 strain (AID 165);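 further: 0% = growth equal to vehicle treated cultures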; conditions: S. cerevisiae cln2 rad14 strain, hits give high values
In short: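 cln2 rad14 yeast strain; compound exposure; growth inhibition read vs vehicle controls.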

[6] = NCI Yeast Anticancer Drug Screen. Data for the bub3 strain (AID 167); conditions: S. cerevisiae bub3 mutant strain, hits give high values
In short: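 Compounds were applied to a genetically altered yeast strain carrying a cell-cycle control defect. Growth inhibition was scored against vehicle-treated controls.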

[7] = NCI Yeast Anticancer Drug Screen. Data for the wt2 strain (AID 169);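 further: 0% = growth of vehicle-treated yeast cultures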; conditions: S. cerevisiae wt2 strain growth inhibition, hits give high values
In short: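 Read-out: growth inhibition versus vehicle-treated control cultures after compound exposure of the yeast strain.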

[8] = NCI Yeast Anticancer Drug Screen. Data for the mlh1 strain (AID 171);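 further: 0% = growth of vehicle-treated control cultures of the same strain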; conditions: S. cerevisiae mlh1 strain growth inhibition, hits give high values
In short: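 Read-out: growth inhibition versus vehicle controls. Strain: engineered yeast with a defined DNA repair or cell cycle defect, compound-treated.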

[9] = NCI Yeast Anticancer Drug Screen. Data for the sgs1 strain (AID 173);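 further: 0% = growth of vehicle-only control cultures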; conditions: S. cerevisiae sgs1 mutant, hits give high values
In short: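 Read-out: yeast growth inhibition relative to vehicle controls, following compound exposure of a strain with a defined DNA repair/cell cycle alteration.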

[10] = NCI Yeast Anticancer Drug Screen. Data for the mlh1 rad18 strain (AID 175); conditions: S. cerevisiae mlh1 rad18 strain growth inhibition, hits give high values
In short: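 Yeast w/ defined DNA-repair lesions; compound exposure; growth vs vehicle controls → % inhibition.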

[11] = NCI Yeast Anticancer Drug Screen. Data for the rad18 strain (AID 177); conditions: S. cerevisiae rad18 mutant growth inhibition, hits give high values
In short: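 Readout: growth inhibition vs vehicle controls. Cells: genetically altered yeast strain, DNA repair defect.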

[12] = NCI Yeast Anticancer Drug Screen. Data for the rad52 strain (AID 147);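 further: 0% = growth of vehicle-treated control cultures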; conditions: S. cerevisiae rad52 mutant growth inhibition, hits give high values
In short: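 Read-out: growth inhibition versus vehicle-treated controls. Cells were a DNA repair-deficient yeast strain treated with compounds.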

[13] = NCI Yeast Anticancer Drug Screen. Data for the wt1 strain (AID 149);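 further: 0% = growth of vehicle-treated wt1 cultures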; conditions: S. cerevisiae wt1 strain (SPY 50644) growth inhibition, hits give high values
In short: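 Yeast wt1 strain exposed to compounds; growth inhibition measured relative to vehicle-treated controls.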

[14] = NCI Yeast Anticancer Drug Screen. Data for the rad50EPP+ strain (AID 151);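 further: 0% = growth of vehicle-treated control cultures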; conditions: S. cerevisiae rad50 mutant strain, hits give high values
In short: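 Growth inhibition read against vehicle controls in rad50EPP+ yeast, a strain altered in DNA damage repair, after compound exposure.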

[15] = NCI Yeast Anticancer Drug Screen. Data for the rad50 strain (AID 155);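 further: 0% = growth of vehicle-only cultures of the same strain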; conditions: S. cerevisiae rad50 strain growth inhibition, hits give high values
In short: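 Yeast carrying a defined DNA repair defect were exposed to test compounds, and growth was compared with vehicle-treated controls to give percent inhibition.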

[16] = at 5.0 µM (retest, dose inferred, filed as 0.5)
[17] = at 50.0 µM (retest, dose inferred, filed as 5.0)

Measured: growth inhibition

CC1=NN(c2cccc(Cl)c2)C(=O)C1
active: [10]; [16] 73% | [10]; [17] 100%
inactive: [1]; at 100.0 µM 32% | [2]; at 1.2 µM -4% | [2]; at 3.7 µM -21% | [2]; at 11.0 µM -22% | [2]; at 33.0 µM 3% | [2]; at 100.0 µM 36% | [3]; [16] -12% | [3]; [17] 56% | [3]; at 50.0 µM 55.9% | [4]; at 1.2 µM -26% | [4]; at 3.7 µM -4% | [4]; at 11.0 µM -1% | [4]; at 33.0 µM -15% | [4]; at 100.0 µM 20% | [5]; [16] 39% | [5]; [17] 62% | [5]; at 50.0 µM 27.2% | [6]; at 1.2 µM -42% | [6]; at 3.7 µM -33% | [6]; [16] 27% | [6]; at 11.0 µM -32% | [6]; at 33.0 µM -36% | [6]; [17] 33% | [6]; at 50.0 µM 57.1% | [6]; at 100.0 µM 29% | [7]; at 1.2 µM -31% | [7]; at 3.7 µM -28% | [7]; at 11.0 µM -15% | [7]; at 33.0 µM 8% | [7]; at 100.0 µM 51% | [8]; at 1.2 µM -13% | [8]; at 3.7 µM -20% | [8]; at 11.0 µM -16% | [8]; at 33.0 µM 2% | [8]; at 100.0 µM 56% | [9]; at 1.2 µM -27% | [9]; at 3.7 µM -22% | [9]; at 11.0 µM -11% | [9]; at 33.0 µM 4% | [9]; at 100.0 µM 50% | [10]; at 50.0 µM 44% | [11]; at 1.2 µM -47% | [11]; at 3.7 µM -34% | [11]; at 11.0 µM -22% | [11]; at 33.0 µM -20% | [11]; at 100.0 µM 8%

CCCCCCCCCCCCCC[N+](C)(CC(=O)[O-])Cc1ccccc1 (stereo unspecified)
active: [12]; at 11.0 µM 99% | [12]; at 33.0 µM 98% | [12]; at 100.0 µM 99% | [13]; at 11.0 µM 99% | [13]; at 100.0 µM 99% | [14]; at 11.0 µM 99% | [14]; at 33.0 µM 99% | [14]; at 100.0 µM 98% | [15]; at 11.0 µM 99% | [15]; at 33.0 µM 99% | [15]; [17] 99% | [15]; at 50.0 µM 98.8% | [15]; at 100.0 µM 99% | [1]; at 11.0 µM 99% | [1]; at 33.0 µM 99% | [1]; [17] 100% | [1]; at 50.0 µM 99.1% | [1]; at 100.0 µM 99% | [2]; at 11.0 µM 100% | [2]; at 33.0 µM 99% | [2]; at 100.0 µM 99% | [3]; [17] 99% | [3]; at 50.0 µM 98.8% | [4]; at 11.0 µM 99% | [4]; at 33.0 µM 99% | [4]; at 100.0 µM 99% | [5]; [17] 99% | [5]; at 50.0 µM 93.8% | [6]; at 11.0 µM 99% | [6]; at 33.0 µM 99% | [6]; [17] 99% | [6]; at 50.0 µM 98.9% | [6]; at 100.0 µM 98% | [7]; at 11.0 µM 100% | [7]; at 100.0 µM 99% | [9]; at 11.0 µM 99% | [9]; at 33.0 µM 99% | [9]; at 100.0 µM 99% | [10]; [17] 99% | [10]; at 50.0 µM 99.1% | [11]; at 11.0 µM 99% | [11]; at 33.0 µM 99% | [11]; at 100.0 µM 99%
inactive: [12]; at 1.2 µM 2% | [12]; at 3.7 µM 23% | [13]; at 1.2 µM -1% | [13]; at 3.7 µM 1% | [13]; at 33.0 µM 54% | [14]; at 1.2 µM 5% | [14]; at 3.7 µM 32% | [15]; at 1.2 µM 8% | [15]; at 3.7 µM 50% | [15]; [16] 8% | [1]; at 1.2 µM -2% | [1]; at 3.7 µM 3% | [1]; [16] 32% | [2]; at 1.2 µM 10% | [2]; at 3.7 µM 30% | [3]; [16] 13% | [4]; at 1.2 µM 5% | [4]; at 3.7 µM 19% | [5]; [16] 9% | [6]; at 1.2 µM -1% | [6]; at 3.7 µM 10% | [6]; [16] 2% | [7]; at 1.2 µM -6% | [7]; at 3.7 µM 9% | [7]; at 33.0 µM 60% | [9]; at 1.2 µM 2% | [9]; at 3.7 µM 30% | [10]; [16] 1% | [11]; at 1.2 µM 3% | [11]; at 3.7 µM 23%
